This passage reports composite z-score and z-score results from PubChem BioAssay.

Assay [1] has as its system XIP peptide (Xip251-270) binding. Put plainly: XIP fragment 251-270 binding compounds – biochemical, small-molecule microarray, fluorescence 635/667 nm, 0.1 µg/mL protein, primary screen (AID 1182). Conditions: fluorescent protein binding, 635 nm, higher = more signal, called active from +8 up or from −8 down.
A further assay relates to XIP peptide (Xip251-270). Put plainly: compounds binding XIP fragment 251-270 – biochemical, small-molecule microarray, fluorescence 635/667 nm, 0.5 µg/mL protein, primary screen (AID 1183). Conditions: fluorescence 635 nm, higher = more signal.
Assay [2] is described as follows: blood-stage malaria parasite viability loss – strain 3D7, DAPI fluorescence, 100 nL, primary screen (AID 1184).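 Note: parasites grown inside human red blood cells in medium with human serum.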 Conditions: P. falciparum 3D7 growth, 3 d, higher = more signal.
For assay [3], the target named is Homeobox protein Hox-A13 (Mus musculus) (UniProt Q62424). The experiment in a line: disruptors of Hoxa13 oligonucleotide interaction – biochemical, fluorescence polarization, labeled oligonucleotide, primary screen (AID 1185). Conditions: Hoxa13:DNA binding, 15 min, higher = more signal, called active from +8 up or from −8 down. In general terms: In fluorescence polarisation assays a small probe gives low polarisation when free and higher when bound to something large.

The nature of assay [4]: blockers of DNA damage checkpoint Chk1 activation – imaging, HeLa, hydroxyurea, phospho-Chk1 antibody, percent positive cells, primary screen (AID 1186). The conditions noted are these: hydroxyurea-induced phospho-Chk1 immunofluorescence imaging, higher = more signal.
Assay [5] is described as follows: blockers of DNA damage checkpoint Chk1 activation – imaging, HeLa, hydroxyurea, phospho-Chk1 nuclear intensity, primary screen (AID 1187). The conditions noted are these: hydroxyurea-induced phospho-Chk1 immunofluorescence imaging, higher = more signal.

Structures are written as SMILES. Activity calls are given as the source filed them. Unless noted, the rule behind the calls is not given here.

Homeobox protein Hox-A13 (Mus musculus), sequence (Q62424 whole entry, looked up): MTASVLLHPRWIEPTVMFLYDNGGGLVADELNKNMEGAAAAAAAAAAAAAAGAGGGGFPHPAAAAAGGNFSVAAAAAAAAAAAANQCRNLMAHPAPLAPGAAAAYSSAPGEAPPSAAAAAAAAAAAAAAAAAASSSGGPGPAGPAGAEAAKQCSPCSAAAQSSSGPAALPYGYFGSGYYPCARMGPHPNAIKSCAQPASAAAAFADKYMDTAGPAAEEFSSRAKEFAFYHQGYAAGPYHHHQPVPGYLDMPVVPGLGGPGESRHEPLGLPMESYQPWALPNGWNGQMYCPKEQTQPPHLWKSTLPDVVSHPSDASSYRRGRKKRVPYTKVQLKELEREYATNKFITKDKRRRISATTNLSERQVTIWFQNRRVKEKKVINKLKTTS

Take `CC(C)NC(=O)[C@@H]1c2ccccc2C(=O)N(C2CCCCC2)[C@H]1c1ccc(CO)cc1`: the composite z-score in assay [1] is 0.457 (inactive); with XIP peptide (Xip251-270), 0.254. In addition, the z-score was -0.361 in assay [2], -2.65 (inactive) in assay [3], -0.0625 (inactive) in assay [4] and -0.237 (inactive) in assay [5].

As to `CC(C)CNC(=O)[C@@]1(C)c2ccccc2C(=O)N(C(C)C)[C@H]1c1ccc(CO)cc1`, the composite z-score was -0.776 (inactive) in assay [1] and -0.692 in the assay on XIP peptide (Xip251-270). For the same compound, the z-score was 1.22 in assay [2], -1.35 (inactive) in assay [3], 0.221 (inactive) in assay [4] and -0.0172 (inactive) in assay [5].

Consider `COCCOC(=O)N1C(=O)[C@@]2(c3cc(C#Cc4ccc(OC)cc4)ccc31)[C@H](c1ccc(O)cc1)N1[C@H](c3ccccc3)[C@H](c3ccccc3)OC(=O)[C@H]1[C@@H]2C(=O)N1CCN(c2ncccn2)CC1`, for which the composite z-score in assay [1] is 0.164 (inactive); in the assay with XIP peptide (Xip251-270), 0.596. Moreover, the z-score in assay [2] was -1.86; in assay [3], -0.821 (inactive); in assay [4] it was 0.187 (inactive); in assay [5], 0.302 (inactive).

Take `O=C(NCc1ccccc1)[C@@H]1c2ccccc2C(=O)N(Cc2cc(F)cc(C(F)(F)F)c2)[C@H]1c1ccc(CO)cc1`: the composite z-score is 0.818 (inactive) in assay [1] and 0.941 in the assay on XIP peptide (Xip251-270). The z-score is -0.0341 in assay [2], -2.88 (inactive) in assay [3], -1.07 (inactive) in assay [4] and -1.29 (inactive) in assay [5].

As to `C=CCCN(CC#C[C@H]1Oc2ccccc2S(=O)(=O)N2CCC[C@@H]12)S(=O)(=O)c1ccc(C)cc1`, the composite z-score is -0.183 (inactive) in assay [1] and -0.0455 in the assay with XIP peptide (Xip251-270). In addition, the z-score was -1.53 in assay [2], -2.47 (inactive) in assay [3], 0.508 (inactive) in assay [4] and 0.431 (inactive) in assay [5].

Consider `CCOC(=O)C1=CC[C@@H](c2cccc(Cl)c2)N(S(=O)(=O)c2ccc(C)cc2)[C@H]1c1ccc(C#N)cc1`, for which the figures for the composite z-score (in assay [1]; in the assay on XIP peptide (Xip251-270)) were 0.197 (inactive) and 0.73, respectively. The z-score in assay [2] is -2.12; in assay [3] it was 1.05 (inactive); in assay [4], 0.645 (inactive); in assay [5], -0.118 (inactive).

For `C[n+]1ccc2ccc(O)cc2c1`, the composite z-score is 1.35 (inactive) in assay [1] and 0.612 with XIP peptide (Xip251-270). Also, the z-score in assay [2] was -0.901; in assay [3], -8.11 (active); in assay [4], 0.124 (inactive); in assay [5], 0.282 (inactive).

Regarding `CCCCN1CC=CC23O[C@@H]4C=CCCOC(=O)C4[C@H]2C(=O)N(CCCO)[C@@H]3C1=O` (stereo not given in full), the composite z-score is -0.687 (inactive) in assay [1] and -0.624 in the assay with XIP peptide (Xip251-270). Further, the z-score in assay [2] is -1.74; in assay [3], -3.72 (inactive); in assay [4], -0.0781 (inactive); in assay [5], -0.559 (inactive).

As for `COCC1=C([C@H](O)CCc2ccccc2)[C@H](CO)[C@@H]2C(=O)N(Cc3ccccc3)C(=O)[C@@H]2C1`, the composite z-score in assay [1] was -0.0534 (inactive); in the assay with XIP peptide (Xip251-270), 0.155. Further, the z-score in assay [2] was -0.54; in assay [3], -5.17 (inactive); in assay [4], -0.955 (inactive); in assay [5], -0.946 (inactive).

As for `C=CCOC(=O)[C@H]1[C@@H]2C(=O)O[C@@H](c3ccccc3)[C@@H](c3ccccc3)N2[C@@H](c2ccc(OCCOC(=O)[C@@H]3C[C@@H]4C(=O)NCC(=O)N4[C@@H]3c3ccc(O)cc3)cc2)[C@]12C(=O)Nc1ccc(I)cc12`, the composite z-score was 0.2 (inactive) in assay [1] and 0.825 in the assay with XIP peptide (Xip251-270). For the same compound, the z-score in assay [2] is -1.11; in assay [3], 0.274 (inactive); in assay [4] it was 0.147 (inactive); in assay [5] it was 0.192 (inactive).

With `COCCOC(=O)N1C(=O)[C@@]2(c3cc(C#CC4=CCCCC4)ccc31)[C@H](C(=O)N1CCN(c3ncccn3)CC1)[C@H]1C(=O)O[C@H](c3ccccc3)[C@H](c3ccccc3)N1[C@@H]2c1ccc(OCCO)cc1`, the composite z-score in assay [1] is 0.499 (inactive); in the assay with XIP peptide (Xip251-270), 0.463. Also, the z-score is -2.08 in assay [2], 1.96 (inactive) in assay [3], 0.0924 (inactive) in assay [4] and 0.501 (inactive) in assay [5].

Take `COC(=O)c1nc2oc1CC[C@@H](CO)NC(=O)N(C)Cc1cn(nn1)C[C@H](Cc1ccccc1)NC2=O`: the composite z-score in assay [1] is 0.827 (inactive); in the assay with XIP peptide (Xip251-270), 0.969. Also, the z-score is 1.24 in assay [2], -1.31 (inactive) in assay [3], -0.0288 (inactive) in assay [4] and -0.455 (inactive) in assay [5].

On to `CO[C@H]1O[C@H](CO)[C@@H](OC(=O)Nc2cccc(F)c2)[C@H](OC(=O)Nc2ccccc2-c2ccccc2)[C@@H]1OC(=O)Nc1ccccc1-c1ccccc1`, for which the values for the composite z-score (in assay [1]; in the assay on XIP peptide (Xip251-270)) were 1.37 (inactive) and 0.805, respectively. Also, the z-score is -2.53 in assay [2], -1.83 (inactive) in assay [3], -0.164 (inactive) in assay [4] and 0.217 (inactive) in assay [5].

Regarding `CN1C(=O)C2C=CC(C(O)C(C)(C)C)N(Nc3ccccc3)C2C1=O` (stereo not given), the composite z-score in assay [1] is 0.127 (inactive); in the assay on XIP peptide (Xip251-270), 0.403. Moreover, the z-score is 0.987 in assay [2], -0.565 (inactive) in assay [3], -0.415 (inactive) in assay [4] and -0.815 (inactive) in assay [5].

On to `NC(=O)NCC#Cc1ccc2c(c1)[C@]1(C(=O)N2)[C@H](C(=O)NC[C@H](O)c2ccccc2)[C@H]2C(=O)O[C@H](c3ccccc3)[C@H](c3ccccc3)N2[C@@H]1c1ccccc1OCCO`, for which the figures for the composite z-score (in assay [1]; in the assay with XIP peptide (Xip251-270)) were 0.635 (inactive) and 0.799, respectively. Further, the z-score in assay [2] was -1.32; in assay [3], -3.41 (inactive); in assay [4], -0.228 (inactive); in assay [5], -0.374 (inactive).
